# Measured values taken from PubChem BioAssay AID1942 (Johns Hopkins Ion Channel Center, 2009).
# The campaign covered roughly 2,400 compounds. About 580 (24%) were called active. These entries were drawn from the full list. Unmarked numbers belong to inactive results.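 The calls were made as follows: active = activity change at or above the mean plus 3 SD of buffer wells without dofetilide, per plate; inactive = the rest.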
# Biological target: Potassium voltage-gated channel subfamily KQT member 2 (Rattus norvegicus) (UniProt O88943)
# Assay: rat KCNQ2 channel activation by compounds alone, confirmation, counter-screen for hERG block protector project, cell-based, CHO, FluxOR thallium flux (AID 1942);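 also: normalized value minus buffer-control mean plus three SD of buffer wells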
# Conditions: CHO-KCNQ2 cells, FluxOR thallium flux fluorescence; at 10 µM; hits give high values
# Potassium voltage-gated channel subfamily KQT member 2 (Rattus norvegicus), sequence (O88943 whole entry, looked up): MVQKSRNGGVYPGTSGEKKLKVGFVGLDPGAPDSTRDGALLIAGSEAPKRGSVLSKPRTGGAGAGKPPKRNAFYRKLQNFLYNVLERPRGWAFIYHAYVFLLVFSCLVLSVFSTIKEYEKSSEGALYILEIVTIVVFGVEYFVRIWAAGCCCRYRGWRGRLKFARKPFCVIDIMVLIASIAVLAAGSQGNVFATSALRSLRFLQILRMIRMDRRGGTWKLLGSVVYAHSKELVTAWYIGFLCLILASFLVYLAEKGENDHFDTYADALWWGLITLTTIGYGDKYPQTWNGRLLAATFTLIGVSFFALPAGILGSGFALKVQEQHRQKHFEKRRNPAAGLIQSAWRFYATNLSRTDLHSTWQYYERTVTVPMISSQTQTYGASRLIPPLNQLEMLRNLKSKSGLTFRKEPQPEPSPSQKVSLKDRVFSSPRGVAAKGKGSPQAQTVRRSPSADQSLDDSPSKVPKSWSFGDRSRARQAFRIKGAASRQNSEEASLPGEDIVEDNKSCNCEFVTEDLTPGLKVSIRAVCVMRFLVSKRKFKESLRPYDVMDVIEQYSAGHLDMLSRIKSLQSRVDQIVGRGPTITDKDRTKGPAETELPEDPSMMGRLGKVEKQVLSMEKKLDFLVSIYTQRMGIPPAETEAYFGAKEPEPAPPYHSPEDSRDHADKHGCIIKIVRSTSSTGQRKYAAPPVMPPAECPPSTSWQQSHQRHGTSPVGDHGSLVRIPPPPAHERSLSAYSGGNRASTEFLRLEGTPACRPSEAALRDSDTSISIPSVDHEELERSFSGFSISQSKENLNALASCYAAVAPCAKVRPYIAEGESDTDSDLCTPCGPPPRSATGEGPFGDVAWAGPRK
row,Compound,"activity change, less the hit threshold"
1,COc1cc(C(=S)N2CCOCC2)ccc1OC(=O)c1ccc([N+](=O)[O-])cc1[N+](=O)[O-],-27.5%
2,Cc1cc(-c2ccccc2)[nH]c(=O)c1S(=O)(=O)c1ccccc1,-13%
3,CC1CCN(C(=S)NC(=O)c2cccs2)CC1,2.2% (active)
4,CCC(C)NC(=O)Cn1nc(C(F)(F)F)c2c1CCCC2 (configuration not stated),-23.4%
5,Cn1cc([N+](=O)[O-])c(C(=O)N/N=C\c2c[nH]c3ccccc23)n1,-15.5%
6,Cc1cccc(N/C(N)=N/c2nc(C)cc(=O)[nH]2)c1,-13.7%
7,Cc1ccc(NC(=S)NC(=O)c2cncc(Br)c2)cc1Cl,-17.8%
8,COc1cc2c(=O)nc3n(c2cc1OC)C(c1ccccc1)N=C(N)N3 (configuration not stated),-18.8%
9,CCOC(=O)C(=CNc1cc(C)ccc1[N+](=O)[O-])C(=O)OCC,-8.6%
10,COC(=O)n1c(=S)oc2cc(Cl)ccc21,-10%
11,O=C(Cc1cccs1)Nn1c(Cc2cccs2)nc2ccccc2c1=O,54.3% (active)
12,O=[N+]([O-])c1ccc(O)c2ncccc12,22.1% (active)
13,CCc1ccc2[nH]c(=O)c(-c3ccccc3)c(O)c2c1,-20.4%
14,C=CCn1c(=S)[nH]c2scc(-c3cccs3)c2c1=O,93.7% (active)
15,CCOC(=O)c1sc(NC(=S)NC(=O)c2cccc(OC)c2)nc1C,4.7% (active)
16,O=C(CSc1nc(-c2ccccc2)nc2ccc(F)cc12)Nc1cccc(C(=O)O)c1,-4.9%
17,CSc1nc2c(c(=O)[nH]1)C(c1ccc(Cl)cc1)CC(=O)N2 (configuration not stated),-14%
18,CCOC(=O)C1=C(O)c2ccccc2C(=O)/C1=C\c1ccc(CC)cc1,-1.8%
19,CC(=O)c1cc(N2CCC(C(=O)O)CC2)ccc1[N+](=O)[O-],-24.9%
20,Cc1cc(C)c(S(=O)(=O)NCc2ccccn2)c(C)c1,-18.8%
21,CCOc1ccc(S(=O)(=O)Nc2nc3ccccc3nc2-n2ccc(=NC(=O)c3cccs3)cc2)cc1,-21.1%
22,Fc1ccc2c(c1)C(c1ccncc1)=NNC(c1cccnc1)=N2,-6.5%
23,CCOc1ccc(C(=O)N(CN2CCCC2=O)c2ccc(C)cc2)cc1,21.8% (active)
24,COc1ccc(/C=C/C(=O)Nc2ccccc2C(=O)O)cc1OC,4.9% (active)
25,O=c1c2c3c(sc2[nH]c(=S)n1Cc1ccco1)CCC3,26.9% (active)
26,COC(=O)c1ccc(C(=O)NC(=S)Nc2nc3c(s2)CC(C)CC3)cc1 (configuration not stated),-11.7%

row,Compound,"activity change, less the hit threshold"
1,COC(=O)c1ccc(CSc2ncnc3sc(C)c(C)c23)o1,-6.5%
2,CCCn1c(SCC(N)=O)nc2c(c1=O)C1(CCCC1)Cc1ccccc1-2,-2.1%
3,O=C(NC(=S)Nc1ccc(N2CCOCC2)c(Cl)c1)c1sc2ccccc2c1Cl,-10.6%
4,CCOc1cccc(Nc2cc3n(c(=O)n2)CCc2cc(OC)c(OC)cc2-3)c1,-19.8%
5,CCCCCCCC/C=C\CCCCCCCC(=O)O,-1%
6,CCOC(=O)C1=C(N)Oc2cc(O)ccc2C1c1cccnc1 (configuration not stated),-24.7%
7,COc1cccc(-c2nnc(Nc3nc4c(F)cccc4s3)o2)c1,13.2% (active)
8,CCCCNC(=S)N/N=C/C1=CCC2CC1C2(C)C (configuration not stated),-17.2%
9,S=c1[nH]cnc2scc(-c3ccccc3)c12,44.9% (active)
10,CC(C)[C@H](NC(=O)OC(C)(C)C)C(=O)NCC1CCC(C(=O)N[C@@H](Cc2ccccc2)C(=O)O)CC1 (some centres not stated),-10.4%
11,CCc1ccc(S(=O)(=O)NC(=S)NC2CCCCC2)cc1,52.3% (active)
12,Cc1c(-c2ccn[nH]2)cc(NC(=O)c2ccc(Cl)cc2)c(=O)n1N,-24.4%
13,COc1ccccc1C(=O)Nc1ccc(C(=O)N2CCCC2)cc1,-7.2%
14,N#Cc1c(-c2ccc(Cl)cc2)cc(-c2cccs2)nc1SCC(=O)O,-24.7%
15,CC(C)(C)c1ccc(Cn2nc(CC(=O)O)c3ccccc3c2=O)cc1,-4.4%
16,CC(C)(C)C1(O)CC(C(F)(F)F)=NN1C(=O)Cc1ccc([N+](=O)[O-])cc1 (configuration not stated),-20.8%
17,O=[N+]([O-])C1=CC=C2C(=NC3(CCCCC3)N2O)C1=NC1CCCCC1,-27.4%
18,O=C(CN1C(=O)CSCC1=O)Nc1ccc2c(c1)OCO2,-7.1%
19,COc1ccc(C(=O)NNC(=O)C(=O)Nc2cccc3ccccc23)cc1,59.1% (active)
20,CSc1nc2ccc(S(=O)(=O)N3CCc4ccccc43)cc2s1,-21.8%
21,CCN(CC)c1ccc(NC(=S)NC(=O)c2ccco2)cc1,35.9% (active)
22,COc1cccc(C(=O)NC(=S)Nn2cnnc2)c1OC,-19.6%
23,C=CCN(CC=C)C(=S)NC(=O)c1ccc(C)c(Br)c1,135% (active)
24,CC(/C=C1\N=C(SCc2ccccc2Cl)SC1=O)=C\c1ccccc1,-10.1%
25,c1ccc(SSc2ccccn2)nc1,-14%
26,Cc1ccsc1CN(C(=O)c1ccc([N+](=O)[O-])cc1)C1CCS(=O)(=O)C1 (configuration not stated),-17.5%

row,Compound,"activity change, less the hit threshold"
1,COc1cc(/C=C2/C(=O)NN(c3ccc(Cl)c(Cl)c3)C2=O)cc([N+](=O)[O-])c1O,-18.7%
2,C=CCNc1sc(C(=O)C(C)(C)C)c(N)c1C#N,-15.5%
3,Cc1ccc(C(=O)NC2CCC(C)CC2)o1 (configuration not stated),-20.7%
4,FC(F)c1nnc2c(Cl)cc(C(F)(F)F)cn12,-8%
5,COc1ccc(S(=O)(=O)Nc2cccc(-n3cnnn3)c2)cc1,-11.2%
6,CCN(CC)C(=O)CN1C(=O)C2CC=C(Cl)CC2C1=O (configuration not stated),-12.3%
7,S=c1[nH]nc(-c2cccs2)n1/N=C/c1c(Cl)cccc1Cl,13.1% (active)
8,O=C(c1cncc(Br)c1)N1CCc2ccccc2C1,-24.3%
9,COCCOC(=O)C1=C(C)Nc2ncnn2C1c1ccc(F)cc1 (configuration not stated),-22%
10,Cc1ccc(S(=O)(=O)NC(=S)NC2CCCCC2)cc1,-11.5%
11,Cc1ccc2cc(CN(CCCN(C)C)C(=S)NCc3ccccc3)c(=O)[nH]c2c1C,-23.9%
12,Cc1nnc(SCC(=O)Nc2nccs2)n1N,-19.4%
13,O=C1CC(C(=O)N2CCOCC2)C2(CCCCC2)O1 (configuration not stated),-22.9%
14,Cc1ccc2c(c1)c1c(n2CC(O)Cn2nc(C)c(Br)c2C)CCCC1 (configuration not stated),-17.5%
15,O=C(NC(=S)Nc1ccccc1N1CCCC1)c1ccc(-c2cccc([N+](=O)[O-])c2)o1,-10.1%
16,Cn1ncc2c(NNC(=O)c3ccc(O)cc3)ncnc21,-24.5%
17,COc1ccc(C)cc1S(=O)(=O)NC1CCCCC1,-6.4%
18,N#C/C(=N\Nc1ccccc1F)c1nc(-c2ccccc2)cs1,-27.5%
19,N#Cc1cccc(NC(=O)c2nc(-c3ccccc3)n(-c3ccccc3)n2)c1,-22.3%
20,CCC(=O)Nc1ccc(C(=O)NNC(=O)c2cc([N+](=O)[O-])cc([N+](=O)[O-])c2)cc1,-17.8%
21,CCC1(C(=O)O)NC(c2cc(OC)ccc2O)C2C(=O)N(Cc3ccccc3)C(=O)C21 (configuration not stated),-9.2%
22,N#CC(=C1SC=CS1)c1nc(-c2ccccc2)cs1,-21.5%
23,CCn1cc(CCC(=O)NCc2cccc(OC)c2OC)c2ccccc21,-13%
24,COCCN1C(=O)C(=O)/C(=C(/O)c2ccc(S(=O)(=O)N3CCOCC3)cc2)C1c1ccc(OC)c(OC)c1 (configuration not stated),-17.7%
25,Cc1nnc2ccc(-c3cccc(NC(=O)c4ccc(Cl)nc4)c3)nn12,-16.1%
26,Oc1c(Br)cc(Br)cc1C=Nc1cccc2ncccc12,30.9% (active)

row,Compound,"activity change, less the hit threshold"
1,Cc1ccc(NC(=S)NC(=O)c2ccc(Br)o2)c(C)c1,8.1% (active)
2,COC(=O)C(C)Sc1nnc(Cc2cc(=O)[nH]c(=O)[nH]2)n1-c1cccc(OC)c1 (configuration not stated),-15.6%
3,CCC1Nc2ncnc(N3CCOCC3)c2N(Cc2ccc(C)cc2)C1=O (configuration not stated),-18.9%
4,CCOCCOCN(C#N)c1nc(OC)nc(N(C)C)n1,-20.4%
5,Cc1cc(O)c(/C=N/OCc2ccc(Cl)cc2Cl)c(=O)o1,-19.1%
6,CCOc1ccc(Nc2ccc([N+](=O)[O-])c3nonc23)cc1,-4.2%
7,COc1ccccc1C(=O)NC(=S)NNC(=O)c1sc2ccccc2c1Cl,77% (active)
8,COC(=O)c1ccc(NN=Nc2ccc(C)cc2)cc1,-4.6%
9,O=C(COc1ccc2ccccc2c1)NNC(=O)C(=O)Nc1ccccc1,47.2% (active)
10,Cc1ccc(C2C(C#N)=C(N)OC3=C2C(=O)CC(C)(C)C3)s1 (configuration not stated),-16.9%
11,CCCCNC(=O)COC(=O)c1ccc(NC(C)=O)cc1,-20.3%
12,Cc1ccc(C(=O)Nc2nc3ccccc3c(=O)s2)cc1,-1.3%
13,CC(C)(C)c1nc(SCC(=O)N2CCCC2)c2ccccc2n1,-0.3%
14,CCOC(=O)Cc1csc(NC(=S)NC(=O)C(C)(C)C)n1,-1.3%
15,CCc1c(C)nc(SC)n(CC#N)c1=O,-14.4%
16,CC1=NNC(=O)C1CC(=O)N/N=C/C=C/c1ccccc1 (configuration not stated),-21.4%
17,Cc1cc(C)c(Cn2c3ccccc3c3cnn(CC(=O)NCc4ccccn4)c(=O)c32)c(C)c1,-12.3%
18,O=c1c2cc(Br)ccc2nc(-c2ccc([N+](=O)[O-])cc2)n1O,43.1% (active)
19,COc1ccc(CCn2c(S)nc3ccccc3c2=O)cc1,-6.5%
20,O=C(CN1C(=O)S/C(=C\c2cccs2)C1=O)Nc1ccc(C(=O)O)c(O)c1,21.5% (active)
21,O=C(NC(=S)Nc1ccccc1N1CCCC1)c1ccco1,11.2% (active)
22,O=C(O)CN1C(=O)C(=O)N(Cc2ccc(C(F)(F)F)cc2)C1=O,-4.3%
23,CCn1c(=S)[nH]c2sc3c(c2c1=O)CCCC3,49.6% (active)
24,C=CCn1c(SCc2ccc(C(=O)O)cc2)nc2sc(C)c(C)c2c1=O,46.6% (active)
